We go through eight compounds from the supplement of paper PMC7366291.

Structures can show the parent of a compound that is named as a salt. ± gives the standard deviation of the averaged measurements.

The test system of the test is Danio rerio Tg(wt1b:EGFP) embryo, pronephros. The test can be described thus: pronephric angle neck segment to proximal convoluted tubule (mean of left and right), fold change vs DMSO control; higher = larger pronephric angle. The settings on record: 25 µM; exposure: 24-48 hpf. The method in brief: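 Features are reported as fold changes against the mean of same-day DMSO-treated embryos. Before that, values more than 2 SD away from the feature mean were excluded. The embryos, dechorionated Tg(wt1b:EGFP) zebrafish, had been exposed from 24 to 48 hpf at 28.5°C to 25 μM compound in 0.5% DMSO in HEPES-buffered E3 with 0.003% PTU, and distances and angles came from 16 manually set points on maximum projections of dorsal pronephros images in Fiji.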
For the compound `OCCN1CCN(CCCN2c3ccccc3Sc3ccc(C(F)(F)F)cc32)CC1` [Fluphenazine dihydrochloride], the “pronephric angle neck segment” value turned out to be 0.932 ± 0.013.
Under `CN1CCN(CC(=O)N2c3ccccc3C(=O)Nc3cccnc32)CC1` [Pirenzepine dihydrochloride] stands 1.03 ± 0.059; under `CN(C)CCCOc1nn(Cc2ccccc2)c2ccccc12` [Benzydamine hydrochloride], 0.9939 ± 0.0028.
Under `CCN(Cc1ccncc1)C(=O)C(CO)c1ccccc1` (stereo not drawn) [Tropicamide] stands 0.987 ± 0.052; under `O=C1CCC(N2C(=O)c3ccccc3C2=O)C(=O)N1` (stereo not drawn) [Thalidomide], 0.748 ± 0.037; under `O=C(O)c1cn(C2CC2)c2cc(N3CCNCC3)c(F)cc2c1=O` [Ciprofloxacin hydrochloride monohydrate], 0.988 ± 0.023.
The value for `CC(C)(O/N=C(\C(=O)N[C@@H]1C(=O)N2C(C(=O)[O-])=C(C[n+]3ccccc3)CS[C@H]12)c1csc(N)n1)C(=O)O` [Ceftazidime pentahydrate] was 0.961 ± 0.018; that for `c1ccc(C2CN3CCSC3=N2)cc1` (stereo not drawn) [Tetramisole hydrochloride] was 0.94 ± 0.035.
